# According to PubChem BioAssay (Tox21):
# Where “and” joins values, the source holds several entries; their conditions need not be identical. Equal entries are not always repeated. Results filed as inconclusive are left out. Where a call stands in place of a potency, no number is given. Calls of active or inactive are those of the source. Unless noted, the call rests on the fitted dose curve; in most records, active means well fitted curve in the direction sought with a large enough effect in the repeat runs; inconclusive means weak or mixed curves; inactive means no such curve, though single readings can be large; an effect the other way counts as inactive or inconclusive. Positions of bridges follow the written chain, without caps; N, C: chain ends. Non-standard residues stand in square brackets, D forms with d. Residues, ends and D or L forms follow the SMILES beside them. *: point of attachment. Dab(CH2SO3H) = N[C@@H](CCNCS(=O)(=O)O)C(=O)O; X3 = CC[C@@H](C)CCCCC(=O)*; Dab = NCC[C@H](N)C(=O)O
# Legend:
# [1] = qHTS assay to identify small molecule antagonists of the thyroid receptor (TR) signaling pathway - cell viability counter screen (AID 743064); further: nearly all actives have a fitted effect of over 50% in size; further: potency means the concentration at half of the fitted maximal effect
# Procedure, shortened: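 Plate GH3.TRE-Luc cells; incubate 4 h at 37 °C; add compound, then T3 to 1 nM final; incubate 23.5 h; add CellTiter-Fluor; incubate 30 min at 37 °C, 5% CO2; read fluorescence.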
# [2] = qHTS assay to identify small molecule antagonists of the thyroid receptor (TR) signaling pathway (AID 743065); further: nearly all actives have a fitted effect of over 55% in size; further: potency means the concentration at half of the fitted maximal effect
# Procedure, shortened: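 GH3.TRE-Luc rat pituitary cells carrying two TR response elements driving luciferase were plated for 4 h, given compound plus 1 nM T3 (final), and incubated 23.5 h at 37 C. ONE-Glo luminescence measured reporter inhibition; CellTiter-Fluor fluorescence tracked cytotoxicity.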
# [3] = system: thyroid hormone receptor (rat, GH3 cells); experiment: qHTS assay to identify small molecule agonists of the thyroid receptor (TR) signaling pathway (AID 743066; calls by dose curve)
# [4] = qHTS assay to identify small molecule antagonists of the estrogen receptor alpha (ER-alpha) signaling pathway - cell viability counter screen (AID 743074; calls by dose curve;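 further: HEK293 cells carrying ER-alpha-UAS-bla reporter stimulated with 17beta-estradiol; nearly all actives have a fitted effect of over 45% in size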; further: potency means the concentration at half of the fitted maximal effect)
# [5] = qHTS assay to identify small molecule antagonists of the estrogen receptor alpha (ER-alpha) signaling pathway using the BG1 cell line - cell viability counter screen (AID 743081);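 further: compound given together with 17beta-estradiol as the ER stimulus; series mostly up to about 70 µM; nearly all actives have a fitted effect of over 45% in size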
# [6] = molecular target: Aromatase (Homo sapiens) (UniProt P11511); experiment: qHTS assay to identify aromatase inhibitors (AID 743083); further: nearly all actives have a fitted effect of over 55% in size; further: potency means the concentration at half of the fitted maximal effect
# Chain of Aromatase (Homo sapiens) (P11511 whole entry, looked up): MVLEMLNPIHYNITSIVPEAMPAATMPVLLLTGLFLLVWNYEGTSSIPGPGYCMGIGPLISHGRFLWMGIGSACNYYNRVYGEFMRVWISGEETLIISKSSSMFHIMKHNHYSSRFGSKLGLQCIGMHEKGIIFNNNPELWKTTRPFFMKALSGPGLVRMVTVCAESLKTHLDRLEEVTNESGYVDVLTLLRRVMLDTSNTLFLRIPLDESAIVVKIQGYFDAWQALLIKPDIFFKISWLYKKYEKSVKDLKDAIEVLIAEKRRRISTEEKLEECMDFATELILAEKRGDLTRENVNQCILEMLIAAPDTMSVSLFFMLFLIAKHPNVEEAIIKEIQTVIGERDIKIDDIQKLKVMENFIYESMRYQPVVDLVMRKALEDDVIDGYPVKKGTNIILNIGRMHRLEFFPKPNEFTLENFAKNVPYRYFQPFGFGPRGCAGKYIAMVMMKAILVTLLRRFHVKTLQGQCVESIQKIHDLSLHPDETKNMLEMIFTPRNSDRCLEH
# [7] = qHTS assay to identify aromatase inhibitors - cell viability counter screen (AID 743084);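 further: cells stimulated with testosterone during compound exposure; nearly all actives have a fitted effect of over 55% in size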; further: potency means the concentration at half of the fitted maximal effect
# [8] = molecular target: Aryl hydrocarbon receptor (Homo sapiens) (UniProt P35869); experiment: qHTS assay to identify small molecule that activate the aryl hydrocarbon receptor (AhR) signaling pathway (AID 743085);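 further: HG2L7.5c1 human HepG2 liver cells with stably integrated DRE-driven firefly reporter; series mostly up to about 70 µM; nearly all actives have a fitted effect of over 15% in size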
# Chain of Aryl hydrocarbon receptor (Homo sapiens) (P35869 whole entry, looked up): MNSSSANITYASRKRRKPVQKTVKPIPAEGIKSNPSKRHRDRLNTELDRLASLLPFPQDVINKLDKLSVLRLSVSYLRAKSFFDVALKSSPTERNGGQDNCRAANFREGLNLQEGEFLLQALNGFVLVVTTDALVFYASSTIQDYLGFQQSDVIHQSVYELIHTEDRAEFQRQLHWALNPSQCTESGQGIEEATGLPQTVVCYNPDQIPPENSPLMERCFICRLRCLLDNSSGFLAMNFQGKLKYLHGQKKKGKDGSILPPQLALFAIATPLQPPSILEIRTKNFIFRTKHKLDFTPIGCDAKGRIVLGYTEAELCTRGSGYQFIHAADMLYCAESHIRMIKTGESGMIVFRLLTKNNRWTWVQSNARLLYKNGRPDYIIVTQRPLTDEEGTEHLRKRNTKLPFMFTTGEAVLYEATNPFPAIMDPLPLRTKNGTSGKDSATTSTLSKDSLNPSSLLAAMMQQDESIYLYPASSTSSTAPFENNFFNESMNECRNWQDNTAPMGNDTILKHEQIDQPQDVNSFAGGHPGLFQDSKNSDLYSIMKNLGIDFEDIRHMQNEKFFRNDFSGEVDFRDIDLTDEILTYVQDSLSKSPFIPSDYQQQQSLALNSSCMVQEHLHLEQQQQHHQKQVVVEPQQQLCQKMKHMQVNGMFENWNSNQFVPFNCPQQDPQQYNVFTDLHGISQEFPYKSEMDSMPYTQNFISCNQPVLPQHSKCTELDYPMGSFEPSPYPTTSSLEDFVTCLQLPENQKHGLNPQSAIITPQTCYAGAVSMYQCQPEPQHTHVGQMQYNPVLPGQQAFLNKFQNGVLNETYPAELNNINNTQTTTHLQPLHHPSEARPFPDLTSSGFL
# Procedure, shortened: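 Steps: seed HepG2-AhR-luc cells; allow 5 h at 37C; pin-transfer test compound or vehicle; incubate 24 h at 37C; add viability dye (30 min, 37C) and read fluorescence; add luciferase substrate (30 min, RT) and read luminescence.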
# [9] = qHTS assay to identify small molecule that activate the aryl hydrocarbon receptor (AhR) signaling pathway - cell viability counter screen (AID 743086);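 further: HepG2 liver cells carrying the AhR DRE luciferase reporter; series mostly up to about 70 µM; nearly all actives have a fitted effect of over 45% in size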
# Procedure, shortened: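 HepG2-AhR-luc (HG2L7.5c1) cells, 4000/well, were preincubated 5 h at 37C, exposed to compound in qHTS format for 24 hr at 37C, then given CellTiter-Fluor for 30 min; viability was read as fluorescence in the reporter wells.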
# [10] = molecular target: Estrogen receptor (Homo sapiens) (UniProt P03372); experiment: qHTS assay to identify small molecule agonists of the estrogen receptor alpha (ER-alpha) signaling pathway (AID 743075; calls by dose curve;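 further: HEK293 GripTite cells with ER-alpha and UAS-driven beta-lactamase reporter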)
# Chain of Estrogen receptor (Homo sapiens) (P03372 whole entry, looked up): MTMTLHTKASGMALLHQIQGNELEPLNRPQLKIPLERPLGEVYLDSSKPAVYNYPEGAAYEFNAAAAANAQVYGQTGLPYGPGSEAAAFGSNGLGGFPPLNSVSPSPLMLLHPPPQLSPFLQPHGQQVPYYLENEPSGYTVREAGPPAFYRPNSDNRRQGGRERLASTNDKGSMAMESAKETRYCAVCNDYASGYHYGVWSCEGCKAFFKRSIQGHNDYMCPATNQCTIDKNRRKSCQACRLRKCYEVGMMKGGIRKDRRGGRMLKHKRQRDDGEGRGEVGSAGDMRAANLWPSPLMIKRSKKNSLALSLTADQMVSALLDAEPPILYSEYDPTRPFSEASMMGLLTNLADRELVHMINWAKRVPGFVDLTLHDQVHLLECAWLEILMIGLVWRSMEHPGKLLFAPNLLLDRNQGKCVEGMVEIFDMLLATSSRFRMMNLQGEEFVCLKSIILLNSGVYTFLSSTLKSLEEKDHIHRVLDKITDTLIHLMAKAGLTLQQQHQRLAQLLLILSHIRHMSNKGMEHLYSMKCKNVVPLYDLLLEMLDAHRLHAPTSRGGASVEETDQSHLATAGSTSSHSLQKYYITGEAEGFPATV
# [11] = molecular target: Peroxisome proliferator-activated receptor gamma (Homo sapiens) (UniProt P37231); experiment: qHTS assay to identify small molecule agonists of the peroxisome proliferator-activated receptor gamma (PPARg) signaling pathway (AID 743094; active means well fitted activation curve with a large enough effect in the signal ratio in the repeat runs, not every such curve was filed as active; the % refers to the signal ratio)
# Chain of Peroxisome proliferator-activated receptor gamma (Homo sapiens) (P37231 whole entry, looked up): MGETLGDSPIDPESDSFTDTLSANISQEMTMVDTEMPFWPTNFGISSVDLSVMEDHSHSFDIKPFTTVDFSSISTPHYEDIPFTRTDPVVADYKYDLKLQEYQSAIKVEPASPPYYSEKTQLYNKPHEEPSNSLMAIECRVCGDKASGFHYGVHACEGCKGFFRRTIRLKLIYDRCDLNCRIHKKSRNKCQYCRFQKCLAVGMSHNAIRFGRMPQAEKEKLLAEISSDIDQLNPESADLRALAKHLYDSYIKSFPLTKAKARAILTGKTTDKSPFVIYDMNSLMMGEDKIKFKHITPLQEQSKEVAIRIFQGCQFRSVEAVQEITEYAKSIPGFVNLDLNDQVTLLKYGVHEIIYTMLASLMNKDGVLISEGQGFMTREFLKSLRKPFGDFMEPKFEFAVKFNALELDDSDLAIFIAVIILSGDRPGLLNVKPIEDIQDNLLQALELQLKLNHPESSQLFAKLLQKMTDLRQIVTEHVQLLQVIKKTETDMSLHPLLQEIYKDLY
# Procedure, shortened: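 Agonism was assessed in a beta-lactamase reporter system, HEK293H cells with a stably integrated UAS-bla construct under PPARg control; the 17 h treatment at 37C preceded a 1 h room-temperature FRET substrate read.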
# [12] = qHTS assay to identify small molecule antagonists of the peroxisome proliferator-activated receptor gamma (PPARg) signaling pathway - cell viability counter screen (AID 743194); further: nearly all actives have a fitted effect of over 55% in size; further: potency means the concentration at half of the fitted maximal effect
# Procedure, shortened: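 PPARg-UAS-bla HEK293H cells were plated, rested 5 h at 37 C, then treated with compounds plus rosiglitazone (50 nM final) for 17 h at 37 C; viability was then read by CellTiter-Glo luminescence after 30 min at room temperature.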
# [13] = qHTS assay to identify small molecule agonists of the peroxisome proliferator-activated receptor delta (PPARd) signaling pathway - cell viability counter screen (AID 743211)
# Procedure, shortened: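 Viability of GeneBLAzer PPARd UAS-bla HEK293H cells was assessed after 17 h compound incubation at 37C, using CellTiter-Glo reagent added after the reporter read and luminescence recorded 30 min later.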
# [14] = molecular target: Estrogen receptor (Homo sapiens) (UniProt P03372); experiment: qHTS assay to identify small molecule agonists of the estrogen receptor alpha (ER-alpha) signaling pathway using the BG1 cell line (AID 743079); further: nearly all actives have a fitted effect of over 20% in size
# [15] = qHTS assay for small molecule activators of the heat shock response signaling pathway - cell viability counter screen (AID 743209); further: nearly all actives have a fitted effect of over 50% in size; further: potency means the concentration at half of the fitted maximal effect
# Procedure, shortened: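 Compounds dissolved in DMSO were added to overnight-plated HSE-bla HeLa cells and left 5 h at 37 C. Cell viability was quantified by luminescence using CellTiter-Glo.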
# [16] = molecular target: Peroxisome proliferator-activated receptor gamma (Homo sapiens) (UniProt P37231); experiment: qHTS assay to identify small molecule antagonists of the peroxisome proliferator-activated receptor gamma (PPARg) signaling pathway (AID 743191; calls by dose curve; further: series mostly up to about 63 µM; nearly all actives have a fitted effect of over 30% in size)
# Procedure, shortened: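 GeneBLAzer PPARg UAS-bla HEK293H cells carrying a UAS-driven beta-lactamase reporter were plated at 3000 cells/well, preincubated 5 h at 37C, then given compound for 17 h at 37C; LiveBLAzer B/G FRET substrate was read after 1 h at room temperature.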
# [17] = molecular target: Estrogen receptor (Homo sapiens) (UniProt P03372); experiment: qHTS assay to identify small molecule antagonists of the estrogen receptor alpha (ER-alpha) signaling pathway (AID 743069; active means well fitted curve in the direction sought with a large enough effect in the signal ratio in the repeat runs, not every such curve was filed as active; the % refers to the signal ratio)
# Procedure, shortened: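 A 17beta-estradiol challenge was applied right after compound transfer to ER-alpha-UAS-bla HEK293 cells previously kept in charcoal-stripped serum. Plates stood 18 hr at 37C and 5% CO2; fluorescence was read following 2 hr FRET substrate loading at room temperature.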
# [18] = qHTS assay to identify small molecule antagonists of the estrogen receptor alpha (ER-alpha) signaling pathway using the BG1 cell line (AID 743080; calls by dose curve; further: series mostly up to about 70 µM; nearly all actives have a fitted effect of over 25% in size)
# Procedure, shortened: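 Antagonist mode: compounds in DMSO were pinned onto BG1-Luc-4E2 cells alongside 17beta-estradiol agonist, incubated 21.5 h, and ERE-driven luciferase measured with ONE-Glo. Cytotoxicity was multiplexed using CellTiter-Fluor fluorescence.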
Structure (SMILES),Potency [1],Potency [2],Potency [3],Potency [4],Potency [5],Potency [6],Potency [7],Potency [8],Potency [9],Potency [10],Potency [11],Potency [12],Potency [13],Potency [14],Potency [15],Potency [16],Potency [17],Potency [18]
CC1CCCCN1CCCOC(=O)c1ccccc1 (configuration not stated),inactive,inactive,inactive,inactive,inactive,inactive,inactive,inactive,inactive,–,–,–,–,–,–,–,–,–
NCc1cccc(C2CCN(C(=O)c3ccc(C#Cc4ccccc4F)o3)CC2)c1,7.7 µM (active),7.7 µM (active),inactive,54.9 µM (active),–,68.6 µM (active),61.1 µM (active),inactive,–,inactive,inactive,19.5 µM (active),21.9 µM (active),–,–,–,–,–
CC(=O)OCC1=C(C(=O)O)N2C(=O)[C@@H](NC(=O)Cc3ccccc3)[C@H]2SC1,inactive,inactive,inactive,inactive,inactive,inactive,inactive,inactive,inactive,–,inactive,–,–,–,–,–,–,–
CC(CNC(=O)c1cccnc1)NC(=O)c1cccnc1 (configuration not stated),inactive,inactive,inactive,inactive,inactive,inactive,inactive,inactive,inactive,–,inactive,–,–,–,–,–,–,–
CC(=O)Oc1cc(C(F)(F)F)ccc1C(=O)O,inactive,inactive,inactive,inactive,inactive,inactive,inactive,inactive,inactive,–,inactive,–,–,–,–,–,–,–
CCCCCCCCCC[N+](C)(CCCCCCCCCC)CCC[Si](OC)(OC)OC,21.7 µM (active),21.7 µM (active),inactive,49 µM (active),inactive,61.1 µM (active),61.1 µM (active),inactive,–,–,–,30.9 µM (active),9.77 µM (active),inactive,13.8 µM (active),–,–,–
CCCC(CCC)C(=O)OC1C[C@H]2CC[C@@H](C1)[N+]2(C)C (some centres not stated),inactive,inactive,inactive,inactive,inactive,inactive,inactive,inactive,inactive,–,inactive,–,–,–,–,–,–,–
NS(=O)(=O)c1cc(Cl)c(Cl)c(S(N)(=O)=O)c1,inactive,inactive,inactive,inactive,inactive,inactive,inactive,inactive,inactive,–,–,–,–,–,–,–,–,–
Cc1ccc(Cl)c(N)c1Cl,inactive,inactive,inactive,inactive,inactive,inactive,inactive,inactive,inactive,–,inactive,inactive,–,–,inactive,inactive,–,–
CCOc1cc(CC(=O)N[C@@H](CC(C)C)c2ccccc2N2CCCCC2)ccc1C(=O)O,inactive,inactive,inactive,inactive,–,inactive,inactive,inactive,inactive,–,–,–,–,–,–,–,–,–
C[C@@H]1C(=O)NC2=Nc3cccc(Cl)c3CN21,inactive,inactive,inactive,inactive,inactive,inactive,inactive,inactive,inactive,–,inactive,–,–,–,–,–,–,–
N[C@H](CO)C(=O)O,inactive,inactive,inactive,inactive,inactive,inactive,inactive,inactive,inactive,–,inactive,–,–,–,–,–,–,–
CCCCCCCC[N+](C)(C)CCCCCCCC,21.1 µM (active),11.9 µM (active) and 13.3 µM (active),–,–,inactive,29.8 µM (active) and 26.6 µM (active),–,inactive,inactive,inactive,inactive,–,–,–,–,–,–,–
CC[C@@H](C)CCCCC(=O)N[C@@H](CCNCS(=O)(=O)O)C(=O)N[C@H](C(=O)N[C@@H](CCNCS(=O)(=O)O)C(=O)N[C@H]1CCNC(=O)[C@H]([C@@H](C)O)NC(=O)[C@H](CCNCS(=O)(=O)O)NC(=O)[C@H](CCNCS(=O)(=O)O)NC(=O)[C@H](CC(C)C)NC(=O)[C@@H](CC(C)C)NC(=O)[C@H](CCNCS(=O)(=O)O)NC1=O)[C@@H](C)O (X3-[Dab(CH2SO3H)]T[Dab(CH2SO3H)][Dab][Dab(CH2SO3H)][dL]L[Dab(CH2SO3H)][Dab(CH2SO3H)]T; lactam 4-C),inactive,–,inactive,inactive,inactive,inactive,inactive,inactive,inactive,inactive,–,–,–,inactive,–,–,inactive,inactive
C[N+]1(CCCCC[N+]2(C)CCCC2)CCCC1,inactive,–,inactive,inactive,inactive,inactive,inactive,inactive,inactive,inactive,inactive,–,–,inactive,–,–,inactive,inactive
Cc1cc(CC(C)CC(C)(C)C)n(O)c(=O)c1 (configuration not stated) (tested in a mixture with another compound),29.8 µM (active),21.1 µM (active),–,–,inactive,13.3 µM (active),–,inactive,inactive,–,inactive,–,–,–,–,–,–,–
